Source: PubChem BioAssay
MCF10A rerep – induces DNA re-replication in MCF 10a normal breast cells; MCF 10A DNA re-replication, Hoechst nuclear intensity, 48 h; Potency, µM (titrated, usually from 46.1 µM), without a hit: top-dose activity, positive = re-replication, usual class: activators; 350,000 compounds, 2.9% hits; AID 624296; note: % of control where 0% means no effect; nearly all actives have a fitted effect of over 50% in size
SW480 rerep – DNA re-replication induction in SW480 cells; Potency, µM (doses to about 46.1 µM), for the others: at the highest dose re-replication activation, most hits filed as activators; 340,000 compounds, 1.8% hits; SW480 DNA re-replication, Hoechst DNA content imaging, 48 h; AID 624297; note: % of control where 0% means no effect; nearly all actives have a fitted effect of over 55% in size
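Quantitative HTS format with DMSO vehicle controls; 48 hr drug incubation at 37 C, then 40 min Hoechst staining and scanning imager measurement at 405 nm excitation.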
HT1080NT lethal – kills 2HG-producing HT-1080-NT fibrosarcoma cells; HT-1080-NT fibrosarcoma viability, CellTiter-Glo ATP luminescence, 48 h; Potency, µM (series often up to 46.1 µM), without a hit: at the highest dose activity, negative = less viability, hits mostly cytotoxic; 360,000 compounds, 1.6% hits;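 note: NT is the 2HG producing partner of a matched IDH1 knockdown line; 0% = DMSO-treated cells and -100% = media-only wells without cells; nearly all actives have a fitted effect of over 55% in size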
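Luminescent CellTiter-Glo readout after 48 hours of compound exposure at 37 degrees C defined viability of HT-1080-NT cells. Activity was normalized to DMSO wells and cell-free media wells; concentration-response curves were fitted and assigned curve classes.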
KB-V1 cytotox – KB-V1 MDR subline cytotoxicity. KB-V1 MDR cells viability, CellTiter-Glo, 72 h. Potency, µM (series often up to 46.1 µM), usual class: cytotoxic. 400,000 compounds, 3.4% hits; note: % is set by controls: 0 for no effect and ±100 for the full control effect; nearly all actives have a fitted effect of over 60% in size
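Potencies derive from concentration-effect curves fitted to normalized luminescence (CellTiter-Glo) of KB-V1 cells treated for 72 h at 37 degrees C in phenol-red-free DMEM containing 10% FBS.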
HT1080 IDH1KD tx – HT-1080 IDH1 knockdown cell toxicity (counter line); HT-1080 IDH1 knockdown viability, ATP luminescence, 48 h; Potency, µM (highest dose often 46.1 µM), for the others: top-dose activity, negative = toxicity, usual class: cytotoxic; 360,000 compounds, 2% hits; AID 686971;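 note: 0% = DMSO wells and -100% = cell-free medium wells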
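Assay cells: HT-1080 with IDH1 knockdown, 750 per well, RPMI/5% FBS. Exposure: 48 h at 37 °C following 2 h pre-incubation. Read: CellTiter-Glo luminescence; fitted concentration-response, curve class assigned.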
KB-3-1 cytotox – kills parental KB-3-1 adenocarcinoma cells; KB-3-1 viability, CellTiter-Glo ATP luminescence, 72 h; Potency, µM (titrated, usually from 46.1 µM), most hits filed as cytotoxic; 400,000 compounds, 1.4% hits; note: % is set by controls: 0 for no effect and ±100 for the full control effect; nearly all actives have a fitted effect of over 60% in size
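KB-3-1 parental drug-naive adenocarcinoma cells in DMEM/10% FBS, incubated 72 h at 37 C with pin-transferred compounds across a concentration series. Viability by CellTiter-Glo luminescence; concentration-response curves fitted after normalization.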
The depositor's hits bear a star; i = inactive; ? = inconclusive; . = not tested or not shown; [ ] = another dose, or the depositor's remark. A selection: hits, their analogues and other compounds. The true share with any hit is near 7.9%. Calls come from the whole dose curve; as a rule, active = well fitted curve in the direction sought with a large enough effect; inconclusive = small, poorly fitted or top-dose-only effect, or another doubt; inactive = no such curve, though single readings can be large; an effect the other way counts as inactive or inconclusive. Potency is the fitted concentration of half-maximal effect.

SMILES	MCF10A rerep	SW480 rerep	HT1080NT lethal	KB-V1 cytotox	HT1080 IDH1KD tx	KB-3-1 cytotox
CC1(C(=O)NCCC(F)(F)F)Cc2c(-c3cccc(C(F)(F)F)c3)ccnc2O1 (stereo not given)	.	.	20.6µM*	?	5.8µM*	?
CC(=O)c1cccc(NC(=S)NC(=O)c2cccc(C)c2)c1	-0.8%	-8.3%	2.4%	18.4µM*	-0.2%	?
O=C(Nc1ccccc1Cl)c1ccc([N+](=O)[O-])o1	13µM*	7.31µM*	?	i	20.6µM*	23.1µM*
CC(=O)Nc1nc(-c2ccc(Br)s2)cs1	2.1%	-1.6%	-0.6%	i	-3.7%	i
O=C(N[C@H]1C/C=C\C[C@@H](CC(=O)N(CCO)Cc2ccccc2)C(=O)NC[C@H](c2ccccc2)OC1=O)OCC1c2ccccc2-c2ccccc21	6.51µM*	4.9%	23.1µM*	i	?	?
O=C(O)c1cc(N2CCCC2)ccn1	-2.4%	-2.1%	7.8%	i	13.1%	i
O=C(C1CCCN(S(=O)(=O)c2cccs2)C1)N1CCN(c2ccccc2F)CC1 (stereo not given)	.	.	.	i	.	i
CC1(C)N=C(N)N=C(N)N1c1cccc(C(=O)O)c1	-1.9%	-5.4%	13.0%	i	-1.9%	i
Brc1ccc2ncnc(NCc3ccccc3)c2c1	?	-1.0%	?	?	-0.2%[9.24 µM]	11.6µM*
COc1ccc(O)c(C(=O)/C=C/c2cc3ccccc3o2)c1	2.59µM*	?	0.7%	i	5.9%	i
Oc1ccc(C[C@H]2CNC(=S)N2CC2CCCN2C[C@H](Cc2ccc(O)cc2)N2C[C@H](Cc3ccc(O)cc3)N(CC3CCCCC3)C2=S)cc1 (stereo not given in full)	11.6µM*	?	16.4µM*	i	?	?
CCOC(=O)C(O)C1CCc2c([nH]c3ccc(C)cc23)C1=O (stereo not given)	?	?	-6.6%	18.4µM*	0.0%	?
CCn1c2ccccc2c2cc(N)ccc21	?	16.6%	?	i	?	i
COc1ccc(N2C(N)=NC(N)=NC23CCCC3)cc1	16.2%	-2.2%	4.6%	i	1.8%	i
Cc1ccccc1C(=O)N1CCN(c2ccc(NC(=O)Cc3ccccc3)cc2)CC1	14.2%	-3.7%	-2.7%	i	-1.4%	i
COc1ccc(CNCCC(c2ccc(OC(C)C)cc2)c2ccccc2OC)cc1OC (stereo not given)	23.0%	?	14.6µM*	?	18.4µM*	?
COc1ccc(C)cc1S(=O)(=O)NCC(c1ccc2c(c1)OCO2)N1CCN(C)CC1 (stereo not given)	-0.4%	1.8%	3.5%	i	12.3%	i
CCOC(=O)c1c(C)nn(-c2ccc(NC(=O)/C=C/C(=O)O)cc2)c1C	-1.7%	-5.8%	5.2%	i	20.6%	i
COc1cc(CN(C)Cc2cc(=O)n3ccsc3n2)ccc1OC(F)F	-3.9%	?	-3.8%	13µM*	0.3%	i
CCCCn1c(N)c(N(CCOC)C(=O)CCCc2nc3ccccc3c(=O)[nH]2)c(=O)[nH]c1=O	9.2%	23.1µM*	-3.4%	i	-3.6%	?
CCN(CC)C(=O)CSc1nc2ccccc2c(=O)n1OC(C)C	-0.7%	-3.4%	1.8%	2.59µM*	9.7%	i
CC(C)c1ccc(/C=C/C(=O)NC(=S)Nc2ccc(CN3CCOCC3)cc2)cc1	23.1µM*	22.8%	?	?	?	i
CC1CCCC(C)N1C(=O)CSc1nc2ncnc(N)c2[nH]1 (stereo not given)	6.51µM*	8.2µM*	6.8%	i	5.2%	i
CCOc1ccc(NC(=O)CN(C)C(=O)c2cccnc2Sc2ccc(C)c(C)c2)cc1OCC	1.1%	?	-0.9%	.	-1.8%	.
O=C(N/N=C/c1cn(-c2ccccc2)nc1-c1cccs1)c1ccccc1F	?	?	-26.4%	20.6µM*	?	?
